Activity calls are given as the source filed them.
Columns and labels:
Albumin (Bos taurus) = Albumin (Bos taurus) (UniProt P02769); experiment: compounds binding labelled BSA control protein – biochemical, small-molecule microarray, Alexa647 label, 635/667 nm fluorescence, artefact control for SMM control protein annotation, profiling panel (AID 1118); conditions: BSA-A647 binding, fluorescence 635 nm, higher = more signal;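 note: score merges 667 nm emission intensity and signal-to-noise per printed compound spot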
Albumin (Bos taurus), sequence (P02769 whole entry, looked up): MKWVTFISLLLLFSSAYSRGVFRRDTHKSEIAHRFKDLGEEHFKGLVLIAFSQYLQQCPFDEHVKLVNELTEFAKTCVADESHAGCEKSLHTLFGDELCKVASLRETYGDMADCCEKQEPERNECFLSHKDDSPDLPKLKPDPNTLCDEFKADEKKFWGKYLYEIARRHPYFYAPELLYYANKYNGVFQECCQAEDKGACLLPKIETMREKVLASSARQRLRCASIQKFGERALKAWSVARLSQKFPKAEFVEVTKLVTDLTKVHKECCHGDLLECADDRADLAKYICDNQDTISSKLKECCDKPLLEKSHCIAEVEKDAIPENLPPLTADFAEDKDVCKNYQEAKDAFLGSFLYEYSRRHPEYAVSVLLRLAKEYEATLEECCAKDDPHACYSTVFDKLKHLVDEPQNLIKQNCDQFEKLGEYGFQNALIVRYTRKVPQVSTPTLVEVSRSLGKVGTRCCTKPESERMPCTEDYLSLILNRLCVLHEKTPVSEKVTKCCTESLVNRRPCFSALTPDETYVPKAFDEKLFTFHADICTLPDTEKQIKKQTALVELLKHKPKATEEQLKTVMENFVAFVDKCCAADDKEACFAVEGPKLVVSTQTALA

[1] = probe aXIP binding to arrayed compounds – biochemical, NeuroSMM set, 635/667 nm fluorescence, primary screen (AID 1119); conditions: small-molecule microarray, higher = more signal, called active from +8 up or from −8 down;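 note: probe is the protein aXip251-270 applied at 1 µg/mL to compound-printed slides; binding of probe to printed compounds measured as 667 nm fluorescence plus signal to noise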
[2] = probe aNOTCH3 binding on compound microarray – biochemical, small-molecule microarray, 635/667 nm fluorescence, primary screen (AID 1120); conditions: higher = more signal;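 note: probe is a biotin-tagged antibody raised against NOTCH3 rather than NOTCH3 protein; score merges spot fluorescence near 667 nm with spot signal to noise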
[3] = probe aNOTCH2 binding on compound microarray – biochemical, small-molecule microarray, 635/667 nm fluorescence, primary screen (AID 1121); conditions: higher = more signal;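 note: score merges feature fluorescence read at 667 nm with its signal to noise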
[4] = biological target: Carbonic anhydrase 2 (Homo sapiens) (UniProt P00918); experiment: compounds binding carbonic anhydrase 2 – biochemical, small-molecule microarray, Alexa647-labelled CAII, profiling panel (AID 1122); conditions: CAII-A647 binding fluorescence, higher = more signal
[5] = COS7 lysate on small-molecule microarray, probe aHis, 635 nm (AID 1123); conditions: COS7 cell lysate, fluorescence, higher = more signal;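 note: z-score combines 667nm fluorescence intensity with signal-to-noise per printed compound spot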
[6] = probe aLAP1 signal on lysate-treated microarray – cell lysate, small-molecule microarray, COS7 lysate, primary screen (AID 1124); conditions: probe aLAP1, fluorescence, higher = more signal;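 note: lysate comes from COS7 cells expressing LAP1 and is applied at 0.3 µg/mL; score merges spot fluorescence near 667 nm with signal-to-noise over triplicate slides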
Sam68 (KHDRBS1) = experiment: compounds binding KHDRBS1 protein – biochemical, small-molecule microarray, 635 nm fluorescence, primary screen (AID 1125); conditions: higher = more signal;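 note: score merges 667 nm channel intensity with signal to noise over triplicate slides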
[7] = tested on: Chordin-like protein 2 (CHRDL2); experiment: compounds binding chordin-like 2 – biochemical, small-molecule microarray, 635 nm fluorescence, primary screen (AID 1126); conditions: fluorescence 635 nm, higher = more signal;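 note: printed compound slides probed with Chrdl2 protein at 4 µg/mL for 1 h at 4 C; score merges 667 nm emission intensity with signal to noise over three replicate slides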
[8] = biological target: Concanavalin-A (Canavalia ensiformis) (UniProt P02866); experiment: compounds binding concanavalin A lectin – biochemical, small-molecule microarray, Alexa647 label, 635 nm, artefact control for SMM control protein annotation, primary screen (AID 1127); conditions: ConA-A647 binding fluorescence, higher = more signal;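 note: z combines 667 nm emission intensity with signal-to-noise across three replicate slides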
Concanavalin-A (Canavalia ensiformis), sequence (P02866 whole entry, looked up): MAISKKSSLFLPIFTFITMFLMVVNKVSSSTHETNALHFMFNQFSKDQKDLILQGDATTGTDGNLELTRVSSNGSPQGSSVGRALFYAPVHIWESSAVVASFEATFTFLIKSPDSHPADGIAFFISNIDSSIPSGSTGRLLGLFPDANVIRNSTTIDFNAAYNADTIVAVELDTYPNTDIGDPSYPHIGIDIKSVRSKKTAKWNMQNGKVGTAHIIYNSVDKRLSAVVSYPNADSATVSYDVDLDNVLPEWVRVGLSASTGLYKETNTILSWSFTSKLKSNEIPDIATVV

[9] = compounds binding Alexa647 anti-His antibody – biochemical, small-molecule microarray, 635 nm fluorescence, artefact control for SMM control protein annotation, primary screen (AID 1128); conditions: higher = more signal;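 note: score merges feature fluorescence with signal-to-noise for each printed compound spot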
[10] = tested on: Human papillomavirus type 1a E7 protein (residues 1-88); experiment: HPV1a E7 small-molecule binders, primary screen, biochemical, small-molecule microarray, residues 1-88, 635 nm (AID 1129); conditions: small-molecule microarray binding, fluorescence 635 nm; higher = more signal
[11] = biological target: Focal adhesion kinase 1 (Homo sapiens) (UniProt Q05397); experiment: PTK2 protein binding on printed compound slides – biochemical, small-molecule microarray, 635/667 nm fluorescence, BSA, DTT, primary screen (AID 1130); conditions: 635 nm fluorescence, higher = more signal;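 note: composite of spot emission at 667 nm and signal to noise over triplicate slides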
Focal adhesion kinase 1 (Homo sapiens), sequence (Q05397 whole entry, looked up): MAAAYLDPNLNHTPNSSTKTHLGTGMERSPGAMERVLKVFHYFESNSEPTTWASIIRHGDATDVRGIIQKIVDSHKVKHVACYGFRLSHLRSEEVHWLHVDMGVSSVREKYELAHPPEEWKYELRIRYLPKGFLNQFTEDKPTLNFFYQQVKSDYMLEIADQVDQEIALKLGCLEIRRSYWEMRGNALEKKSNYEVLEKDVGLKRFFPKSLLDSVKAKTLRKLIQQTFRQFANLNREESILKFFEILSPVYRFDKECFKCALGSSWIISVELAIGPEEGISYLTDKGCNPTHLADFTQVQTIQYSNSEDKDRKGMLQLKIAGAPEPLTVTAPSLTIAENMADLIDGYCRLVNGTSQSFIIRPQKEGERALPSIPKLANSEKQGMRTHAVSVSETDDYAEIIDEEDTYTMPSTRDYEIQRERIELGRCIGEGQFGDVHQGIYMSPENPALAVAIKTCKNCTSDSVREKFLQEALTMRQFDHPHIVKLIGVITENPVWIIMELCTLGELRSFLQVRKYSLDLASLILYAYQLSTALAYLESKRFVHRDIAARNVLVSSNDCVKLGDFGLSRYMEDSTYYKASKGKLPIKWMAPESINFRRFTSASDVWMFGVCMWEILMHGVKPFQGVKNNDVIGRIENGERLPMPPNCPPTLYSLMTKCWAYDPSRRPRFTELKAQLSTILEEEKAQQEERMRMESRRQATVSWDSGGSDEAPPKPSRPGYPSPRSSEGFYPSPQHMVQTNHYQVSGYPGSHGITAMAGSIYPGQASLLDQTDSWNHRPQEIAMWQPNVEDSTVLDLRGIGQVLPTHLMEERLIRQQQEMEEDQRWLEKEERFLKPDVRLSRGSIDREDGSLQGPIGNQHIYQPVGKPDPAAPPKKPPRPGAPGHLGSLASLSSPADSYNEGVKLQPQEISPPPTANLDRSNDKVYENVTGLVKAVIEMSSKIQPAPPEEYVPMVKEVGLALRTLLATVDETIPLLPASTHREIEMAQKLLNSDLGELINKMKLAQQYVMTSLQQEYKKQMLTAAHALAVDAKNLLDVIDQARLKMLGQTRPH

[12] = tested on: Fibrinogen (Alexa647-labelled); experiment: Alexa647-fibrinogen binding to printed small molecules – biochemical, small-molecule microarray, 635/667 nm fluorescence, artefact control for SMM control-protein annotation, profiling panel (AID 1131); conditions: fibrinogen-A647 binding fluorescence, higher = more signal;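 note: z-score merges 667 nm fluorescence with per-spot signal-to-noise over triplicate slides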
[13] = biological target: Follistatin (Homo sapiens) (UniProt P19883); experiment: FST protein binding to printed compounds – biochemical, small-molecule microarray, 635/667 nm fluorescence, primary screen (AID 1132); conditions: 635 nm fluorescence, higher = more signal
Follistatin (Homo sapiens), sequence (P19883 whole entry, looked up): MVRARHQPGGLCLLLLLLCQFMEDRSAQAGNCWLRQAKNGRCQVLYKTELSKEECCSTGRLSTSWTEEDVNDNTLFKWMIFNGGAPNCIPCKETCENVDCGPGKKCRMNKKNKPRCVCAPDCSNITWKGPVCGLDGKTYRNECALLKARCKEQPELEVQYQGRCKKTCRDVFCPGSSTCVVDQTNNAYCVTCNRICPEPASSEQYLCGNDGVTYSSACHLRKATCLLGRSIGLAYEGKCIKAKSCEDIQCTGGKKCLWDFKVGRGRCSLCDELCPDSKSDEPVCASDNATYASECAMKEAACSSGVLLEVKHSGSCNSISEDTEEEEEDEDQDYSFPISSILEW

[14] = biological target: Fibroblast growth factor 2 (Homo sapiens) (UniProt P09038); experiment: basic fibroblast growth factor binding to printed compounds – biochemical, small-molecule microarray, 635/667 nm fluorescence, primary screen (AID 1133); conditions: FGF2, fluorescence 635/667, higher = more signal
Fibroblast growth factor 2 (Homo sapiens), sequence (P09038 whole entry, looked up): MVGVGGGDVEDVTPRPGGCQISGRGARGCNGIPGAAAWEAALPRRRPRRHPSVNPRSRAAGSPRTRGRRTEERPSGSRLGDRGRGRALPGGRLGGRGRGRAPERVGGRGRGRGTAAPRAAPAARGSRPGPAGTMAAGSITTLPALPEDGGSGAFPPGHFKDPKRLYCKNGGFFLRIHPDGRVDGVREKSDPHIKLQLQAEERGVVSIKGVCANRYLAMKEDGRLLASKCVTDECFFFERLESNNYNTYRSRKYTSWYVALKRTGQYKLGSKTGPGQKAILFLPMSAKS

[15] = JC-1 mitochondrial potential readout, lung cancer cells – cell-based, A549, JC-1 fluorescence, basal, 24 h, 100 nL, profiling panel (AID 1138); conditions: higher = more signal;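 note: A549 lung adenocarcinoma cells under basal conditions with no added stimulus; test concentration not given here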
Lefty1 = Lefty1 protein binding to printed compounds – biochemical, small-molecule microarray, 635/667 nm fluorescence, primary screen (AID 1139); conditions: fluorescence 635/667, higher = more signal
[16] = tested on: wheat germ agglutinin (Triticum aestivum), Alexa647-labelled; experiment: Alexa647-WGA lectin binding to printed small molecules – biochemical, small-molecule microarray, 635/667 nm fluorescence, artefact control for SMM control-protein annotation, profiling panel (AID 1140); conditions: WGA-A647 binding, 635 nm fluorescence, higher = more signal;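 note: score merges 667 nm feature emission with signal to noise over triplicate slides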
[17] = biological target: Luciferin 4-monooxygenase (Photinus pyralis) (UniProt P08659); experiment: inhibition of purified Photinus pyralis luciferase – biochemical, luminescence, purified enzyme, 2006 set, primary screen (AID 1141); conditions: purified firefly luciferase, SteadyGlo luminescence, 30 min; higher = more signal, called active from +8 up or from −8 down;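 note: cell-free assay with purified firefly luciferase at 100 ng per well in PBS; test concentration not given here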
Luciferin 4-monooxygenase (Photinus pyralis), sequence (P08659 whole entry, looked up): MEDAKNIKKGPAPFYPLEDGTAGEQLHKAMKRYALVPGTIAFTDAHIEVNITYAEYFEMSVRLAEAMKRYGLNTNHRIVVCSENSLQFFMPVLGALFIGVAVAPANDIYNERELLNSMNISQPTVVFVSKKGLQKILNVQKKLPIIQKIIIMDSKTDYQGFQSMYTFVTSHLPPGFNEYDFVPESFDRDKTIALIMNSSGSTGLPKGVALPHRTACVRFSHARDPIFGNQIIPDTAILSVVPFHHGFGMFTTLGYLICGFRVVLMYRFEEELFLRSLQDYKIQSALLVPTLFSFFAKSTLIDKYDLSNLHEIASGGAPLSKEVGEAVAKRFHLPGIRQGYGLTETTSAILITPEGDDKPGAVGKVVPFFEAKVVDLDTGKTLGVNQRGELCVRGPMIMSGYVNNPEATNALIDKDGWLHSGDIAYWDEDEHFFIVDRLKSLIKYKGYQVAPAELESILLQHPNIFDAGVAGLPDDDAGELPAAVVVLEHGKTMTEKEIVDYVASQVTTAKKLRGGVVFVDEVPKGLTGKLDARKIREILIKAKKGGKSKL

Row | SMILES | composite z-score (Albumin (Bos taurus)) | composite Z-score [1] | composite z-score [2] | composite z-score [3] | composite z-score [4] | composite z-score [5] | composite z-score [6] | composite z-score (Sam68 (KHDRBS1)) | composite z-score [7] | composite z-score [8] | composite z-score [9] | composite z-score [10] | composite z-score [11] | composite z-score [12] | composite z-score [13] | composite z-score [14] | z-score [15] | composite z-score (Lefty1) | composite z-score [16] | z-score [17]
1 | COc1ccccc1CN1C(=O)c2ccccc2[C@](Cc2ccccc2I)(C(=O)NCC(C)C)[C@@H]1c1ccc(CO)cc1 | -0.133 | 0.688 (inactive) | -0.0693 | -0.0241 | 0.542 | 1.97 | 0.675 | 0.781 | -0.483 | 0.792 | -0.718 | 0.654 | -0.299 | 0.378 | 1.05 | 0.133 | 2.54 | -0.803 | 0.0043 | -1.22 (inactive)
2 | Cc1ccc(F)cc1S(=O)(=O)N[C@H]1CCN(Cc2ccc(OC(C)C)cc2)C1 | -0.052 | -0.058 (inactive) | -0.0244 | -0.19 | 0.231 | 1.89 | 0.659 | 0.65 | 0.544 | -0.201 | 0.6 | -0.296 | -0.198 | -0.71 | 0.855 | 0.157 | 1.3 | 1.1 | -0.6 | -0.557 (inactive)
3 | NC(=O)N1C(=O)C2C(C1=O)C1C=C(CCCO)C2C(c2ccc(CN3CCCC3)cc2)N1Cc1sc2ccccc2c1Cl (stereo not given) | 0.492 | -1.02 (inactive) | 0.124 | -0.258 | 0.832 | 0.712 | 0.242 | -0.0045 | -0.352 | 0.271 | 0.17 | 0.1 | 0.39 | -0.109 | 0.301 | -0.145 | 0.947 | -0.131 | 0.394 | -0.286 (inactive)
4 | COCCOC(=O)N1C(=O)[C@@]2(c3cc(C#CCCO)ccc31)[C@H](C(N)=O)[C@H]1C(=O)O[C@H](c3ccccc3)[C@H](c3ccccc3)N1[C@@H]2c1ccccc1OCCO | 0.69 | 0.689 (inactive) | 0.0727 | -0.14 | 0.552 | 1.54 | 0.45 | 1.3 | -0.0675 | 1.14 | 3.07 | 1.21 | 0.425 | 0.897 | 1.19 | 0.516 | -0.256 | 0.673 | 0.713 | -0.683 (inactive)
5 | COCCOC(=O)N1C(=O)[C@@]2(c3cc(C#CCC(C(=O)OC)C(=O)OC)ccc31)[C@H](C(=O)Nc1nc3ccccc3s1)[C@H]1C(=O)O[C@H](c3ccccc3)[C@H](c3ccccc3)N1[C@@H]2c1ccc(OCCO)cc1 | -0.978 | 1.21 (inactive) | 0.414 | 0.0328 | 0.487 | 1.24 | 0.705 | 1.29 | 1.32 | 1.18 | 2.33 | 0.988 | 0.35 | 0.746 | 1.39 | 1.79 | -2.33 | 1.64 | 0.44 | -4.07 (inactive)
6 | C=CCOC(=O)[C@H]1[C@@H]2C(=O)O[C@@H](c3ccccc3)[C@@H](c3ccccc3)N2[C@@H](c2ccc(OCCOC(=O)[C@@H]3C[C@@H]4C(=O)N[C@@H](CCCCNC(C)=O)C(=O)N4[C@@H]3c3cccc(OCCO)c3)cc2)[C@]12C(=O)Nc1ccccc12 | -0.623 | 1.36 (inactive) | 0.116 | -0.0704 | 0.501 | 2.07 | 0.352 | 1.29 | 0.751 | 1.2 | 2.81 | 1.19 | 0.838 | 0.276 | 1.25 | 1.53 | -0.0996 | 0.581 | -0.185 | -0.878 (inactive)
7 | CO[C@H]1O[C@H](CO)[C@@H](OC(=O)Nc2ccccc2-c2ccccc2)[C@H](OC(=O)Nc2ccccc2)[C@H]1OC(=O)Nc1ccccc1 | 0.167 | -0.295 (inactive) | 0.199 | -0.0846 | 0.701 | 2.41 | 0.268 | 1.3 | 0.697 | 1.15 | 1.38 | 1.29 | 0.508 | 0.991 | 1.3 | 1.86 | -1.06 | 0.719 | 0.679 | -0.849 (inactive)
8 | CC(C)C(O)C1C=CC2C(=O)NC(=O)C2N1Nc1ccccn1 (stereo not given) | 0.701 | 0.316 (inactive) | -0.0044 | -0.0464 | 0.722 | 1.59 | 0.331 | 0.472 | -0.369 | 0.561 | 1.25 | 0.218 | -0.0716 | 0.285 | 0.712 | 0.0205 | 0.44 | 0.129 | 0.169 | -0.362 (inactive)
9 | C=CCN1C(=O)[C@@]2(O[C@@H](CCn3cc([C@H](O)c4ccccc4)nn3)[C@H]([Si](C)(C)c3ccc(OC)cc3)[C@H]2C)c2cc(N3C(=O)c4cccc5cccc3c45)ccc21 | 0.0345 | -0.212 (inactive) | -0.272 | -0.223 | 0.106 | 0.436 | 0.0703 | -0.233 | -1.02 | 0.341 | 0.338 | -0.526 | -0.204 | -0.295 | -0.638 | -0.722 | 1.36 | -0.475 | -0.22 | -0.0152 (inactive)
10 | [N-]=[N+]=Nc1ccccc1[C@@H]1OC(c2ccc(OCCCO)cc2)=N[C@]1(CCS(=O)(=O)c1ccccc1)C(=O)NCC(O)CO (stereo not given in full) | 0.91 | 0.339 (inactive) | -0.023 | 0.014 | 0.564 | 2.5 | 0.649 | 0.885 | -0.165 | 0.998 | 0.592 | 0.794 | 0.131 | 0.911 | 0.518 | -0.0365 | -0.298 | -0.285 | 1.02 | -9.87 (active)
11 | COCCCNC(=O)[C@@]1(Sc2ccc(C)cc2)CC(=O)N(Cc2ccccc2C(F)(F)F)[C@@H]1c1ccc(CO)cc1I | 0.474 | -1.08 (inactive) | -0.402 | -0.121 | 0.175 | 1.08 | 0.295 | 0.188 | -1.51 | -0.89 | -1.39 | -2.04 | -0.905 | -1.75 | -1.59 | -1.5 | -0.288 | -1.78 | -1.47 | 0.166 (inactive)

From PubChem BioAssay
